Bioassay records as filed in PubChem BioAssay.
Sampled rows, rich in hits. Any-hit rate of the full collection: about 1.7%.
V-ATPase pHluor – alters yeast V-ATPase proton transport | S. cerevisiae, pHLuorin cytosolic pH fluorescence | response, % at 10 µM | hit rate 0.37% among 350,000; in the data active means response mostly above about 7.3%, no sharp cut-off; inactive means mostly below about 5.4%; further: actives read high
MOR-DOR inv ag – inverse agonist of human OPRM1-OPRD1 heterodimerization; hit rate 0.21% among 340,000; cell-based MOR-DOR heterodimer luminescence, inverse agonism; AID 504357; inhibition, % at 9.3 µM; in the data active means inhibition above about 22%, passing the limit was not always enough
HTR5A ag ctr – HTR5A agonism, opioid heterodimer counter-screen; P47898; activation, % at 9.3 µM; hit rate 0.61% among 340,000; HTR5A agonist assay, luminescence, cell-based; in the data active means activation mostly above about 9.5%, no sharp cut-off; inactive means mostly below about 7.6%
Target sequence (P47898 whole entry, looked up): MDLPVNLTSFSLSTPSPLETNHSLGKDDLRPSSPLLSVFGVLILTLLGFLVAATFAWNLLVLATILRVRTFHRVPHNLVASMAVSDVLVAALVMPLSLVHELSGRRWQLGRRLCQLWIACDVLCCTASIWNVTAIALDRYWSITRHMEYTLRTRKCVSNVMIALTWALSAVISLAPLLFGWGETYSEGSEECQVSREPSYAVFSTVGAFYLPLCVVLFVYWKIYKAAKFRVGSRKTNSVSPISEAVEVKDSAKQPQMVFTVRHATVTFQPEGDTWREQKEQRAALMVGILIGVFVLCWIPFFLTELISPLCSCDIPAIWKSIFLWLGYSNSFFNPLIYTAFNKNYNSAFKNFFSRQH
HTR5A inv ctr – HTR5A inverse agonism, opioid heterodimer counter-screen. HTR5A cell line, luminescence. P47898. hit rate 0.083% among 340,000. inhibition, % at 9.3 µM; in the data active means inhibition mostly above about 23%, no sharp cut-off; inactive means mostly below about 18%
MOR-DOR ag – OPRM1-OPRD1 heterodimerization agonism; hit rate 0.3% among 340,000; activation, % at 9.3 µM; P35372+P41143; AID 504326; cells, luminescence; in the data active means activation above about 18%
MIN6 prolif – induces beta-cell replication in MIN6 cells; proliferation, % at 10 µM; hit rate 0.29% among 330,000; MIN6 cells proliferation, ATPlite luminescence, 48 h; cells starved in 0.2% serum; 100% = growth in 10% serum;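 active means compounds whose signal lies at least 3.5 SD above the mean of all wells on their plate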
OPRM1-D1 inv cf – confirmation of human OPRM1-OPRD1 heterodimerization inverse agonists | shares compounds with MOR-DOR inv ag | cells expressing OPRM1/OPRD1 heterodimer, luminescence | inhibition, % at 9.3 µM | hit rate 20% among 580; in the data active means inhibition above about 32%
HTR5A inv count – HTR5A inverse agonism, opioid heterodimer counter-screen | shares compounds with MOR-DOR inv ag | HTR5A-expressing cells, luminescence | 580 tested, under 10 active | inhibition, % at 9.3 µM; call rule not given here
Large screens that a line does not name were inactive (follow-up assays come after a bar, where shown).

COc1ccc(S(=O)(=O)N2CCN(C(=O)c3ccc(NC(C)=O)cc3)CC2)cc1	none
CNC(=O)c1sc(-c2ccccc2)nc1C	none
Cc1ccc(S(=O)(=O)N(C)C[C@H]2Oc3cc(C#Cc4ccccc4)ccc3S(=O)(=O)N([C@H](C)CO)C[C@@H]2C)cc1	none (no result: MOR-DOR inv ag, HTR5A ag ctr, HTR5A inv ctr, MOR-DOR ag, MIN6 prolif)
Cc1ccc(NNC(=O)c2c(C)noc2C)cc1Cl	MOR-DOR inv ag 41.3 | OPRM1-D1 inv cf inactive | HTR5A inv count inactive
Cc1nn(CCC(=O)NNC(=S)NCC(C)C)c(C)c1Br	MOR-DOR inv ag 75 | OPRM1-D1 inv cf inactive | HTR5A inv count inactive
CC(=O)NS(=O)(=O)c1ccc(NC(=O)COc2cccc3c2OC(C)(C)C3)cc1	none
N#CC1(Nc2ccccc2)C(=O)Nc2ccccc21 (stereo not drawn)	MOR-DOR inv ag 56.6 | OPRM1-D1 inv cf inactive | HTR5A inv count inactive
Cc1cccc(NC(=S)NC(=O)c2ccco2)n1	MOR-DOR inv ag 21.8 | OPRM1-D1 inv cf inactive | HTR5A inv count inactive
O=C(Nc1ccccc1)c1ccc2ccccc2n1	none
Cc1ccc(N2CC(C(=O)OCC(=O)c3ccc(C)c([N+](=O)[O-])c3)CC2=O)cc1 (stereo not drawn)	MOR-DOR inv ag 52 | OPRM1-D1 inv cf inactive | HTR5A inv count inactive
O=C1NC(=Nc2ccccc2)c2ccc([N+](=O)[O-])cc21	none
Cn1c(/C=C/c2cccc([N+](=O)[O-])c2)c([N+](=O)[O-])c(=O)n(C)c1=O	MOR-DOR inv ag 29 | OPRM1-D1 inv cf inactive | HTR5A inv count inactive
COc1ccc(N2CCN(C(=O)CCCOc3cc(=O)n(C)c4ccccc34)CC2)cc1	MOR-DOR inv ag 34 | OPRM1-D1 inv cf inactive | HTR5A inv count inactive
CC(=O)c1cccc(N=C2C(=O)Nc3ccccc32)c1	MOR-DOR inv ag 59 | OPRM1-D1 inv cf 37 | HTR5A inv count inactive
CCCCCCn1c2c(c(=N)c3c1CCC3)CCC2	none
CCOC(=O)Nc1nnc(CCc2ccccc2)s1	none
N#CC1(Nc2cccc(Br)c2)C(=O)Nc2ccccc21 (stereo not drawn)	MOR-DOR inv ag 49.6 | OPRM1-D1 inv cf inactive | HTR5A inv count inactive
O=C(CCN1C(=O)c2ccccc2S1(=O)=O)Nc1cccc(F)c1	none
N#Cc1nc(-c2cccc(Cl)c2)oc1N1CCC(C(N)=O)CC1	none
CC(=O)Nc1ccc(NC(=O)COc2cccc3c2OC(C)(C)C3)cc1	none
COc1ccccc1N(/N=C1\Sc2ccccc2C1=O)C(C)=O	MOR-DOR inv ag 75 | OPRM1-D1 inv cf inactive | HTR5A inv count inactive
COc1ccc2c(c1)C(=O)C(=O)N2CC1COc2ccccc2O1 (stereo not drawn)	MOR-DOR inv ag 38 | OPRM1-D1 inv cf inactive | HTR5A inv count inactive
CC1CCCN(C(C(=O)Nc2ccc3c(c2)OCCO3)c2ccccc2)C1 (stereo not drawn)	none
Cn1cnc([N+](=O)[O-])c1S(=O)(=O)Oc1ccc(Cl)cc1	MOR-DOR inv ag 40 (no result: MIN6 prolif) | OPRM1-D1 inv cf inactive | HTR5A inv count inactive
O=C(CC1(O)C(=O)Nc2ccccc21)c1cccc(Br)c1 (stereo not drawn)	MOR-DOR inv ag 33 | OPRM1-D1 inv cf inactive | HTR5A inv count inactive
COc1ccccc1-c1nc(C#N)c(N2CCc3ccccc3C2)o1	none
CC1CCN(C(=O)CN2C(=O)C(=O)c3ccccc32)CC1	MOR-DOR inv ag 29 | OPRM1-D1 inv cf inactive | HTR5A inv count inactive
CCC(=O)OCCNc1cc(Sc2nccn2C)c2nonc2c1[N+](=O)[O-]	MOR-DOR inv ag 42 (no result: MIN6 prolif) | OPRM1-D1 inv cf inactive | HTR5A inv count inactive
COc1ccc(N=Cc2cc(Cc3ccccc3Cl)cc([N+](=O)[O-])c2O)cc1OC	none
CC(c1ccccc1)C(NC(=O)OCC1c2ccccc2-c2ccccc21)C(=O)O (stereo not drawn)	none
CC(C)(Oc1ccc(F)cc1)C(=O)OCC(=O)c1ccc(S(C)(=O)=O)cc1	MOR-DOR inv ag 58 | OPRM1-D1 inv cf inactive | HTR5A inv count inactive
COC(=O)CN1C(=O)C(O)(CC(=O)c2cccc(Br)c2)c2ccccc21 (stereo not drawn)	MOR-DOR inv ag 43 | OPRM1-D1 inv cf inactive | HTR5A inv count inactive
Cc1ccc(C(=O)Nc2ccccc2[N+](=O)[O-])cc1S(=O)(=O)N1CCOCC1	MOR-DOR inv ag 39.0 | OPRM1-D1 inv cf inactive | HTR5A inv count inactive
O=C(C(=O)c1cccnc1)c1cccnc1	MOR-DOR inv ag 36 | OPRM1-D1 inv cf inactive | HTR5A inv count inactive
CC1CCN(CCCn2c(=S)[nH]c3c(sc4ccccc43)c2=O)CC1	none
Cc1ccc(C)c(NC(=S)NCc2ccccc2)c1	none
Cc1ccccc1NC(=O)Cc1c[nH]c2ccccc12	none
COc1ccc(CNC(=O)CN(C(=O)CCC(=O)Nc2nccs2)c2ccc(C)cc2)cc1	none
CCn1c(C)nc2cc(C(=O)N/N=C/c3cccc(OC)c3O)ccc21	none
Oc1c(C=Nc2ccccc2Cl)[nH]c2ccccc12	MOR-DOR inv ag 48 | OPRM1-D1 inv cf inactive | HTR5A inv count inactive
O=C1C(=O)N(Cc2cccc([N+](=O)[O-])c2)c2ccccc21	MOR-DOR inv ag 52 | OPRM1-D1 inv cf inactive | HTR5A inv count inactive
CCOc1ccc(C(=O)Nc2cc(-c3nc4ccccc4[nH]3)ccc2Cl)cc1[N+](=O)[O-]	none
CC1CCC(NC(=O)CC(NC(N)=O)c2ccccc2Cl)CC1 (stereo not drawn)	none
CC(=O)Oc1ccc(OC(C)=O)c(SCCCCCN2CCOCC2)c1	MOR-DOR inv ag 29 | OPRM1-D1 inv cf inactive | HTR5A inv count inactive
N#C/C(=C/c1ccncc1)c1nc2ccccc2c(=O)[nH]1	none
CCN1CCCC1CNC(=O)c1cc(N)ccc1OC (stereo not drawn)	none (no result: MOR-DOR inv ag, HTR5A ag ctr, HTR5A inv ctr, MOR-DOR ag)
COc1ccc(NC(=S)N2CCN(C(=O)c3ccccc3)CC2)cc1	none
NN=C1C(=O)c2cccc3cccc1c23	MOR-DOR inv ag 57 (no result: MIN6 prolif) | OPRM1-D1 inv cf inactive | HTR5A inv count inactive
CCOc1ccc(NS(=O)(=O)c2ccc(C(=O)NCC(c3ccc(OC)cc3)N3CCCC3)cc2)cc1 (stereo not drawn)	MOR-DOR inv ag 26 | OPRM1-D1 inv cf inactive | HTR5A inv count inactive
Cc1ccc(N=C2C(=O)Nc3ccccc32)cc1	MOR-DOR inv ag 49 | OPRM1-D1 inv cf inactive | HTR5A inv count inactive
O=C(Cc1ccccc1)NCC(=O)OCC(=O)c1cccc([N+](=O)[O-])c1	MOR-DOR inv ag 64.4 | OPRM1-D1 inv cf 58.1 | HTR5A inv count inactive
CC(C)(C)c1ccc(S(=O)(=O)/N=C2\C=C(NS(=O)(=O)c3ccccc3)C(=O)c3ccccc32)cc1	MOR-DOR inv ag 32 | OPRM1-D1 inv cf inactive | HTR5A inv count inactive
